Measured values from PubChem BioAssay.
Where “and” joins values, the source holds several entries; their conditions need not be identical. Equal entries are not always repeated. Calls of active or inactive are those of the source.

Experiments:
[1] = system: PRMT1 (protein arginine N-methyltransferase 1); assay: PRMT1 binders on small-molecule microarrays, primary screen, biochemical, small-molecule microarray, 635 nm fluorescence (AID 1088); details: small-molecule microarray binding, higher = more signal;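 also: binding of Prmt1 protein to compounds spotted on small-molecule microarray slides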
[2] = yeast growth modulation, basal conditions, primary screen, YJM789 clinical isolate, OD600, 24 h (AID 1089);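 also: growth of clinical yeast isolate S. cerevisiae YJM 789 seeded 1000 cells per well; test concentration not given here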; details: S. cerevisiae YJM789 growth, higher = more signal, called active from +8 up or from −8 down
[3] = fission yeast growth modulation, primary screen, strain 972, OD600, 24 h, no modulator (AID 1090);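 also: basal condition with compound alone and no growth modifier present; test concentration not given here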; details: S. pombe 972 growth, higher = more signal, called active from +8 up or from −8 down
[4] = S. cerevisiae growth modulation with rapamycin, primary screen, strain BY4716, OD600, 96 h (AID 1091); details: higher = more signal, called active from +8 up or from −8 down; also: test concentration not given here
[5] = biological target: Torsin-1A-interacting protein 2 (Homo sapiens) (UniProt Q8NFQ8); assay: LULL1 binders on small-molecule microarray, primary screen, cell lysate, human LULL1 lysate, 635/667 nm fluorescence (AID 1092); details: hLULL1 lysate binding, 635 nm fluorescence, higher = more signal;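 also: probe is lysate of COS7 cells overexpressing human LULL1; score merges per-feature 667 nm fluorescence with signal-to-noise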
Torsin-1A-interacting protein 2 (Homo sapiens), sequence (Q8NFQ8 whole entry, looked up): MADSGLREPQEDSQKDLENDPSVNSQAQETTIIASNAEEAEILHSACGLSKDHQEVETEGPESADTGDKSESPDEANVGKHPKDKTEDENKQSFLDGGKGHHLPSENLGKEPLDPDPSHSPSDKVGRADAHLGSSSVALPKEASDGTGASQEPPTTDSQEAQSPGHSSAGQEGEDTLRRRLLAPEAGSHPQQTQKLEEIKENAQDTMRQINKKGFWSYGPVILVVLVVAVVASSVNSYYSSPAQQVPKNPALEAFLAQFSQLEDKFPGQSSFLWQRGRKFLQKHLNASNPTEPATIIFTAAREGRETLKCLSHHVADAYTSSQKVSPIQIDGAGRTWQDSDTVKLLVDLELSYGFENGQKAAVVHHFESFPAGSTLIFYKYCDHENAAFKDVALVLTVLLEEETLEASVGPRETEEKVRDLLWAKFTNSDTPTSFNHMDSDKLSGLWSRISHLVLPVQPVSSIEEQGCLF

[6] = E. coli growth modulation, two-sided OD650, primary screen, E. coli filamentation project, strain DRC41, 24 h (AID 1093); details: OD650, 24 h, higher = more signal, called active from +8 up or from −8 down;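 also: MC1000 strain lacking acrAB efflux and sulA so SOS filamentation is blocked; test concentration not given here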
[7] = small-molecule microarray binders of probe aLefty2, primary screen, biochemical, biotinylated probe, 635/667 nm fluorescence (AID 1094); details: higher = more signal;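 also: score merges spot fluorescence near 667 nm with spot signal-to-noise ratio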
[8] = system: Noggin (protein binding on small-molecule microarray); assay: Noggin binders on small-molecule microarray, primary screen, biochemical, 635/667 nm fluorescence (AID 1095); details: 635 nm fluorescence, higher = more signal;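 also: score merges 667 nm feature fluorescence with signal to noise over triplicate slides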
[9] = biological target: Neurogenic locus notch homolog protein 3 (Homo sapiens) (UniProt Q9UM47); assay: NOTCH3 binders on small-molecule microarray, primary screen, biochemical, 635/667 nm fluorescence (AID 1096); details: NOTCH3 binding, 635 nm fluorescence, higher = more signal
Neurogenic locus notch homolog protein 3 (Homo sapiens), sequence (Q9UM47 whole entry, looked up): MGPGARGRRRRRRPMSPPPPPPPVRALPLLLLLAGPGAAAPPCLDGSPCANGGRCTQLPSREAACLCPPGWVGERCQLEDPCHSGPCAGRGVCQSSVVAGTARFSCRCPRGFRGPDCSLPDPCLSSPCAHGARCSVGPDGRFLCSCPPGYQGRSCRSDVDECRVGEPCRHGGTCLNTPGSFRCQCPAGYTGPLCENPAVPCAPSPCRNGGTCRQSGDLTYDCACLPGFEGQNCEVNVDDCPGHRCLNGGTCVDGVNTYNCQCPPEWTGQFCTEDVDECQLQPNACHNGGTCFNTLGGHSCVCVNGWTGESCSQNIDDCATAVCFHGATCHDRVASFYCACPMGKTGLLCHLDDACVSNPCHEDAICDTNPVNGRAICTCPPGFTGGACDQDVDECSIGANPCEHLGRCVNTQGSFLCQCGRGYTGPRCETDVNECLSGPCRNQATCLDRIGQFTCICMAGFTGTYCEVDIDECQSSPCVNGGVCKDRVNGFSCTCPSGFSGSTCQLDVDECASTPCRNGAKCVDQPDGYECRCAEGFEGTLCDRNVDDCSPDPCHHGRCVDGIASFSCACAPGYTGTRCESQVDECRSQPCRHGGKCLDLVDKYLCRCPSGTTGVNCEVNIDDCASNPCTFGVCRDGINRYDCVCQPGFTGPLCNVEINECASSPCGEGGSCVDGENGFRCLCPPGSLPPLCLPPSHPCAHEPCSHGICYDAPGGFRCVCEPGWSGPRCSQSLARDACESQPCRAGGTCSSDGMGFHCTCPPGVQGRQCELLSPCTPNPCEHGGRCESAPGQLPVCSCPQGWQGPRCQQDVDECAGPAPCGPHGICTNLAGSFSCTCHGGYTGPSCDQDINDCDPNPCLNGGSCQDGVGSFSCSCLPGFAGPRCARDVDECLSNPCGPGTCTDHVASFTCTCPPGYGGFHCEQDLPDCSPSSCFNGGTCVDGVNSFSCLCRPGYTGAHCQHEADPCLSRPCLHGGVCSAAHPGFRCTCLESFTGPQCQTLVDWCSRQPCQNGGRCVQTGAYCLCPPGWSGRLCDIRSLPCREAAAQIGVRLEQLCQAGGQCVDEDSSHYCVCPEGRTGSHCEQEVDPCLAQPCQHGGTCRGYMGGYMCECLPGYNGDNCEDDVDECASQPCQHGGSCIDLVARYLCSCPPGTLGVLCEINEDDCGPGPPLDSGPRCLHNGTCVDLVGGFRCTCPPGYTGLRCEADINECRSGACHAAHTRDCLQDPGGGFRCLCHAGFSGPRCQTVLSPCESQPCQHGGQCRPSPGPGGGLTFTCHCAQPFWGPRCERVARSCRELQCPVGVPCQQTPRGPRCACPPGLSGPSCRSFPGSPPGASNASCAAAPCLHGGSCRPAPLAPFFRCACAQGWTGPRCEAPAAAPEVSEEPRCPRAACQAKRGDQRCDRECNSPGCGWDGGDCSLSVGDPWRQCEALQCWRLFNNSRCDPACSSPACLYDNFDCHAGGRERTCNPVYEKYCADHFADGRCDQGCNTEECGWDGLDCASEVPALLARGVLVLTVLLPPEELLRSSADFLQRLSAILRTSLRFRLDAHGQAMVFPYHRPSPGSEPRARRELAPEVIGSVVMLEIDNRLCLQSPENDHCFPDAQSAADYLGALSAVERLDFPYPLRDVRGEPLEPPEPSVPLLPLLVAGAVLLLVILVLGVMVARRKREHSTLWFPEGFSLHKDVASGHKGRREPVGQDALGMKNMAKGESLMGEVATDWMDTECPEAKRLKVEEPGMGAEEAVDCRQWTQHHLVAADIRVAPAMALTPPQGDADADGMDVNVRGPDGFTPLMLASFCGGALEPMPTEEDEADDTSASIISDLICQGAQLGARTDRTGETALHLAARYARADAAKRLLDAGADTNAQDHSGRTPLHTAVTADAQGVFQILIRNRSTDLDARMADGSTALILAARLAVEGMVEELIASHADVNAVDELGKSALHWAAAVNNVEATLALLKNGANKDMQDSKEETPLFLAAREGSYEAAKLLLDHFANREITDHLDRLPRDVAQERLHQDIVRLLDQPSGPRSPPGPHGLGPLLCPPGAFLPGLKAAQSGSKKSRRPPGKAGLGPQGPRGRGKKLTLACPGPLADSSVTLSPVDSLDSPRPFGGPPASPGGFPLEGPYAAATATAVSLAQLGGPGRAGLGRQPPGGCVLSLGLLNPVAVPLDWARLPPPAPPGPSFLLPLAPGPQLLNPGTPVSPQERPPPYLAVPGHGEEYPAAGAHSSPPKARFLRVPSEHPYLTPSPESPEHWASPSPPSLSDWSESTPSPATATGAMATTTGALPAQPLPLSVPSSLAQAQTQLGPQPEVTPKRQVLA

[10] = small-molecule microarray binders of probe aEGFR, primary screen, biochemical, biotinylated probe, 635/667 nm fluorescence (AID 1097); details: higher = more signal;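 also: probe is a biotinylated anti-EGFR antibody binding compounds printed on slides; score combines fluorescence near 667 nm and signal to noise of each spot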
[11] = system: Plasmodium falciparum Sir2 (PF13_0152, Sir2A); assay: pfSir2 binders on small-molecule microarrays, primary screen, biochemical, small-molecule microarray, 635 nm fluorescence (AID 1098); details: small-molecule microarray binding, fluorescence 635 nm; higher = more signal;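 also: score merges spot fluorescence intensity with its signal-to-noise ratio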
[12] = small-molecule microarray binders of probe aDKK1, primary screen, biochemical, biotinylated probe, 635/667 nm fluorescence (AID 1099); details: higher = more signal;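 also: score merges 667nm spot fluorescence with signal to noise across triplicate slides; reference of the scale not given here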
[13] = small-molecule microarray binders of probe aCHRDL2, primary screen, biochemical, biotinylated probe, 635/667 nm fluorescence (AID 1100); details: higher = more signal
[14] = splicing luciferase reporter signal modulators, primary screen, spliceosome inhibition project, cell-based, HEK293, splice +/- reporter (AID 1101); details: luminescence, 24 h, higher = more signal, called active from +8 up or from −8 down;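 also: HEK293 cells carrying a splicing-competent luciferase reporter gene; test concentration not given here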
[15] = biological target: Fibroblast growth factor 10 (Homo sapiens) (UniProt O15520); assay: FGF10 binders on small-molecule microarrays, primary screen, biochemical, small-molecule microarray, 635 nm fluorescence (AID 1102); details: FGF10 binding, fluorescence 635 nm, higher = more signal
Fibroblast growth factor 10 (Homo sapiens), sequence (O15520 whole entry, looked up): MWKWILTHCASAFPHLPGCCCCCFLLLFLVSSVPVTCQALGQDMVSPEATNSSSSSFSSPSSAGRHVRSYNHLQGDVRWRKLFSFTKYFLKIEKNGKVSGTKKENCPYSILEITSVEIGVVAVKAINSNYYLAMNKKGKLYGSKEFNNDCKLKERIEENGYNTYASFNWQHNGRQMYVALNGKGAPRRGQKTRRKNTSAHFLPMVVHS

[16] = system: glycogen synthase kinase-3 (GSK3A per assay name; protocol says GSK3B); assay: GSK3 binders on small-molecule microarrays, primary screen, biochemical, small-molecule microarray, 635 nm fluorescence, GSK3A (AID 1103); details: small-molecule microarray binding, fluorescence 635 nm; higher = more signal; also: the record names both GSK3A and GSK3B
[17] = biological target: Epidermal growth factor receptor (Homo sapiens) (UniProt P00533); assay: EGFR binders on small-molecule microarrays, primary screen, biochemical, small-molecule microarray, 635 nm fluorescence (AID 1104); details: EGFR binding, higher = more signal;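 also: score merges 667 nm emission intensity with spot signal to noise over triplicate slides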
Epidermal growth factor receptor (Homo sapiens), sequence (P00533 whole entry, looked up): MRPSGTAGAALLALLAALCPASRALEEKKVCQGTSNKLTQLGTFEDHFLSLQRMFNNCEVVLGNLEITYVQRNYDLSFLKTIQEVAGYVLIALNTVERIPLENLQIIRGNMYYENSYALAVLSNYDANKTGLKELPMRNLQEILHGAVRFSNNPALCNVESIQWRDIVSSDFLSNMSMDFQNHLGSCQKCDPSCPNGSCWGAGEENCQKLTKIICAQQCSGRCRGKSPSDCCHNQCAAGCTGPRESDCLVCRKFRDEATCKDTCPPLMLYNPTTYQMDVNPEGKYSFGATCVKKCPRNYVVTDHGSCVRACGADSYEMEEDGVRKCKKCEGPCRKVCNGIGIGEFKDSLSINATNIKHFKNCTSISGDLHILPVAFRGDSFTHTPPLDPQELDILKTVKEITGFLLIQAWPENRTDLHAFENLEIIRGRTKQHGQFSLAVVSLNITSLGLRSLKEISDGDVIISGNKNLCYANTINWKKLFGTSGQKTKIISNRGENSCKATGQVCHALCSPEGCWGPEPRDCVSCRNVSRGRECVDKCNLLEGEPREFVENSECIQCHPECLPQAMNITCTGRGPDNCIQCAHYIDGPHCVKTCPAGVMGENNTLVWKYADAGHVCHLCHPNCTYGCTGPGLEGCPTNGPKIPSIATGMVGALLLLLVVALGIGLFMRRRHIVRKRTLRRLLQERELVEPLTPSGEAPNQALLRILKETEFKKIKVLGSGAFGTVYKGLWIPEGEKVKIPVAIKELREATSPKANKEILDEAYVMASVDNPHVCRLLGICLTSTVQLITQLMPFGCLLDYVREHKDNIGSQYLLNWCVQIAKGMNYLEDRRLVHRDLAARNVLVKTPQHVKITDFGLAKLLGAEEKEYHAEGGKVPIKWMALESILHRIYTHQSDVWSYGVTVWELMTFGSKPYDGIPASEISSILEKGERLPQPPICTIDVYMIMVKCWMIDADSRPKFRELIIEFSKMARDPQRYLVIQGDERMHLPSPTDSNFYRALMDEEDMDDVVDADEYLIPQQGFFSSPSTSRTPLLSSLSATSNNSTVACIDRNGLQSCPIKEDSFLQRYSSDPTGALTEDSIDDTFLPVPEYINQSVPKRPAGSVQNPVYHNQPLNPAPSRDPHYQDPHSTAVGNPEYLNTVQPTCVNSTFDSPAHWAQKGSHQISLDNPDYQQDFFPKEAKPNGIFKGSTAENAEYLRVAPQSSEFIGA

[18] = biological target: Follistatin-related protein 3 (Homo sapiens) (UniProt O95633); assay: FSTL3 binders on small-molecule microarrays, primary screen, biochemical, small-molecule microarray, 635 nm fluorescence (AID 1105); details: FSTL3 binding, higher = more signal;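 also: score merges emission near 667 nm and signal to noise per printed spot across three slides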
Follistatin-related protein 3 (Homo sapiens), sequence (O95633 whole entry, looked up): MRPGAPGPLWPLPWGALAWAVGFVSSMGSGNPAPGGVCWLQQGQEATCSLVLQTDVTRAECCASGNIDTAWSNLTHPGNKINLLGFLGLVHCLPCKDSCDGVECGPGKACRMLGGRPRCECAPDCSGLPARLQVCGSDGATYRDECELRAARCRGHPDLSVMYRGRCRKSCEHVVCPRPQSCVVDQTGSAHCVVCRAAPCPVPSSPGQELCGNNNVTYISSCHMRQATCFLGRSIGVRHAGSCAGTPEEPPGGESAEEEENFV

[19] = biological target: Dickkopf-related protein 1 (Homo sapiens) (UniProt O94907); assay: DKK1 binders on small-molecule microarrays, primary screen, biochemical, small-molecule microarray, 635 nm fluorescence scan (AID 1106); details: DKK1 binding, higher = more signal;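 also: score merges emission near 667 nm with signal to noise over three replicate slides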
Dickkopf-related protein 1 (Homo sapiens), sequence (O94907 whole entry, looked up): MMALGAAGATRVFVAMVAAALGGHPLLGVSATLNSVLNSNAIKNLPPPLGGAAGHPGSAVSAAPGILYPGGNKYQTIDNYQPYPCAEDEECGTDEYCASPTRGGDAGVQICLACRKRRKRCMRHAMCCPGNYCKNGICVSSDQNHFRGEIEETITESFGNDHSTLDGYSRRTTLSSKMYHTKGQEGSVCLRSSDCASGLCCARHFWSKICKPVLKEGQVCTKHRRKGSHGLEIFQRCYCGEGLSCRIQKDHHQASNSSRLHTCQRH

[20] = system: Inhibin beta A chain (activin A); assay: INHBA (activin A) binders on microarrays, primary screen, biochemical, small-molecule microarray, 635 nm fluorescence scan (AID 1107); details: small-molecule microarray binding, higher = more signal;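 also: mouse activin A protein probed at 4.33 µg/mL on printed slides; score merges bound-protein fluorescence near 667 nm with spot signal-to-noise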

| Compound | composite z-score [1] | z-score [2] | z-score [3] | z-score [4] | composite z-score [5] | z-score [6] | composite z-score [7] | composite z-score [8] | composite z-score [9] | composite z-score [10] | composite z-score [11] | composite z-score [12] | composite z-score [13] | z-score [14] | composite z-score [15] | composite z-score [16] | composite z-score [17] | composite z-score [18] | composite z-score [19] | composite z-score [20] |
| --- | --- | --- | --- | --- | --- | --- | --- | --- | --- | --- | --- | --- | --- | --- | --- | --- | --- | --- | --- | --- |
| C=CCN(CCCC)C(=O)C1N(c2ccc(CCO)cc2)C(=O)C2C(C(=O)O)C3C=CC21O3 (stereo not given) | 0.0734 and -0.79 | -0.844 (inactive) and -0.115 (inactive) | -0.261 (inactive) and -0.527 (inactive) | -0.0659 (inactive) and 0.252 (inactive) | -1.07 and 0.53 | 1.13 (inactive) and 2.05 (inactive) | 0.113 and 0.0553 | -2.44 and -3.58 | -1.38 and -1.27 | -0.226 and -0.317 | -1.39 and 1.08 | -0.112 and -0.229 | 0.354 and 1.07 | -0.378 (inactive) and 0.182 (inactive) | -1.48 and -1.93 | -1.54 and -1.22 | -1.51 and -2.06 | -1.76 and -2.15 | -2.31 and -3.32 | -1.59 and -3.61 |
| CCCC[C@@H]1CN2[C@H](c3ccc(Br)cc3)[C@@H](C)CC[C@H]2C(=O)O1 | -0.214 and 0.499 | -0.156 (inactive) and -0.142 (inactive) | -19.4 (active) and -17.4 (active) | -0.269 (inactive) and -0.224 (inactive) | -0.461 and -0.18 | 0.298 (inactive) and 0.24 (inactive) | -0.234 and -0.145 | 0.16 and 0.31 | -0.391 and -0.433 | -0.174 and -0.137 | 0.186 and 0.254 | -0.385 and -0.192 | -0.492 and -0.707 | -0.475 (inactive) and 0.405 (inactive) | 0.124 and 0.115 | 0.0093 and -0.0119 | 0.283 and 0.308 | -0.427 and -0.351 | 0.407 and -0.117 | 0.574 and 0.485 |
| C[C@@]1([C@@H](NC(=O)Cc2ccccc2)c2ccc(-c3ccccc3)cc2)C[C@H]1C1CCCCC1 | 0.314 and 0.316 and 0.125 | 0.375 (inactive) and 0.029 (inactive) and 0.56 (inactive) | -6 (inactive) and -0.107 (inactive) and 1.45 (inactive) | -0.167 (inactive) and 0.998 (inactive) and 2.36 (inactive) | -0.331 and 2.71 and 2.97 | -1.16 (inactive) and -0.413 (inactive) and -1.74 (inactive) | 0.586 and 1.19 and -0.294 | -0.0626 and -0.481 and -0.08 | 0.444 and 0.213 and 0.544 | 0.0843 and 0.812 and -0.116 | 0.334 and 0.359 and 0.301 | 1.14 and 1.83 and -0.112 | 0.775 and 1.08 and 0.538 | -4.09 (inactive) and -1.68 (inactive) and 0.868 (inactive) | 0.543 and 0.838 and 0.0825 | 0.271 and 0.234 and 0.826 | -0.0372 and 0.289 and -0.265 | -0.008 and -0.172 and 0.156 | -0.193 and -0.286 and -0.719 | 1.3 and 1.08 and 0.556 |
| CC[C@@H]1C(Sc2ccccc2)C(C(=O)O)[C@H](c2ccc(C)cc2)N1S(=O)(=O)c1ccc(C)cc1 (stereo not given in full) | 1.25 and 1.49 | -0.768 (inactive) and -2.59 (inactive) | 0.796 (inactive) and -0.975 (inactive) | -0.451 (inactive) and -0.576 (inactive) | 2.66 and 3.19 | -0.889 (inactive) and -0.743 (inactive) | 0.149 and -0.0615 | -0.0727 and -0.216 | 1.11 and 1.07 | -0.0025 and -0.114 | 1.68 and 1.07 | 0.46 and -0.127 | 0.731 and 0.46 | -0.0623 (inactive) and -0.895 (inactive) | 0.617 and 0.881 | 0.414 and 1.14 | -0.233 and 0.267 | 0.437 and 0.874 | -0.72 and 0.0831 | 0.653 and 0.302 |
| CCCNC(=O)OC[C@H]1O[C@H](CCON=C(C)CCC(=O)OC[C@H]2O[C@H](C#Cc3ccccc3)C=C[C@@H]2Oc2ccc(C)cc2)C=C[C@@H]1Oc1ccc(OC)cc1 | -0.164 | -0.142 (inactive) | -0.0152 (inactive) | 0.794 (inactive) | -0.575 | 0.165 (inactive) | -0.251 | -0.346 | -0.574 | -0.12 | 0.352 | -0.193 | -0.148 | -0.301 (inactive) | -0.397 | -0.952 | -0.501 | -0.637 | -0.121 | 0.711 |
| COC(=O)c1c2oc(c1C(=O)OC)C(=O)N[C@@H](Cc1ccccc1)Cn1cc(nn1)C1(CCCCC1)NC(=O)N[C@H](CO)CC2 | 1.43 and 0.951 | 0.168 (inactive) and 0.611 (inactive) | -0.79 (inactive) and -0.186 (inactive) | -0.427 (inactive) and -0.2 (inactive) | 2.52 and 0.978 | 2.09 (inactive) and 1.21 (inactive) | 0.558 and 0.72 | 1.57 and 0.416 | 0.971 and 0.57 | 0.0408 and -0.0697 | 0.582 and 0.45 | 0.407 and -0.327 | -0.287 and -0.366 | -0.55 (inactive) and -1.56 (inactive) | 1.16 and 0.505 | 0.86 and 0.41 | 0.158 and 0.198 | 0.794 and 0.388 | 0.749 and 0.194 | 0.728 and -0.0236 |
